Compound activity deposited in PubChem BioAssay by several laboratories.
In the library only some 1.6% were active in any assay of this set; here they are far more common.
PERK inhibitor: human PERK inhibition, primary cell-based screen; Q9NZJ5; CHO PERK-DD fusion, SEAP luminescence translation reporter; inhibition, % at 5.6 µM; 220,000 compounds, 0.17% hits; AID 1416;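 active means inhibition above the mean inhibition of all tested compounds plus 3 SD, set separately per screening campaign, cut at about 2.9% in these data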;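 further: PERK kinase domain activated by AP20187 dimerizer at 100 nM; 0% = DMSO with dimerizer and 100% = rapamycin at 8.4 µM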
PABP1 MLLE inh: inhibitors of microRNA-mediated deadenylation, human PABP1 MLLE binding. GST-MLLE / FITC-PAM2 fluorescence polarization. inhibition, % at 20 µM. 360,000 compounds, 0.36% hits. AID 588489. P11940; in the data active means inhibition above about 35%, passing the limit was not always enough;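 further: plate controls were DMSO wells with GST-MLLE for no effect and wells lacking GST-MLLE protein for full effect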
eIF4E 4G PPI: inhibitors of eIF4E and eIF4G interaction in translation initiation | 220,000 compounds, 0.37% hits | P63073+Q04637 | TR-FRET eIF4E-eIF4GI(517-606) binding, 2 h | inhibition, % at 21.7 µM;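 active means inhibition above about 30%, limit read from the data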;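 further: 0% = full FRET control wells and 100% = background wells lacking eIF4GI fragment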
PABP FP inh: blocks human PABP binding to poly(A) RNA; P11940; fluorescence polarization; calls only at 35 µM; 290,000 compounds, 1% hits; AID 2014;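 further: calls also rest on retests at 20 µM and on dose response follow-up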
eIF4H inh: inhibitors of RNA binding by human eIF4H; eIF4H fluorescence polarization binding assay; inhibition, % at 35 µM; 290,000 compounds, 0.94% hits;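 further: calls also rest on retests at 20 µM and on dose response follow-up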
* marks the source's active call; other numbers are inactive results; i = inactive; ? = inconclusive; nt = no result shown; + = active, no number. Unless noted, how the calls were made is not given here.

SMILES | PERK inhibitor | PABP1 MLLE inh | eIF4E 4G PPI | PABP FP inh | eIF4H inh
Cc1occc1-c1nnc(SCC(=O)Nc2ccccn2)o1 | -0.3 | -14.6 | -0.5 | i | 0.0
CCN(C(=O)COC(=O)c1cc2c(s1)CCCCC2)C1CCS(=O)(=O)C1 (centres undefined) | nt | 5.3 | nt | i | 57.3
COc1cccc2[nH]c3ccccc3c(=O)c12 | nt | 21.5 | nt | i | -3.2
COc1ccccc1/C=C/C(=O)OCC(=O)NC(=O)NC1CCCC1 | nt | -4.4 | nt | nt | nt
COc1ccc(C(=O)CCN2CCCC(C)C2)cc1 (centres undefined) | nt | 40.9* | nt | i | -16.3
CC(C)(C)c1ccc(C(=O)N2CCC2(C)C(=O)NCc2cccs2)cc1 (centres undefined) | nt | -8.8 | nt | nt | nt
O=C1CC(NC(=O)C(F)(F)F)=NN1c1ccccc1 | 0.7 | 3.7 | -7.3 | + | +
Cc1ccc2cc(CN(CCN3CCOCC3)Cc3nnnn3Cc3ccco3)c(=O)[nH]c2c1C | -0.5 | -17.4 | 16.9 | + | 85.8*
CN1CCN(S(=O)(=O)c2ccc3[nH]c(=O)oc3c2)CC1 | -0.3 | -13.9 | 2.8 | i | -5.3
CCOC(=O)c1ccc2c(c1)nc(SCC(=O)c1cc3ccccc3o1)n2CC | -0.7 | -125.4 | 40.4* | i | 3.3
COc1ccc2c3c([nH]c2c1)C1CC2C(CC(O)C(OC)C2CO)CN1CC3 (centres undefined) | 4.1* | -9.6 | -2.6 | i | 47.2
O=C(/C=C/c1ccco1)c1ccc(O)cc1 | -0.1 | nt | 0.1 | i | 47.7
Nc1nc2ncc(C(=O)c3cc(Cl)cc(Cl)c3O)cc2s1 | 1.8 | -9.8 | -1.8 | i | 88.7*
CC1(C)CCCC2=C1CC1C(=O)N(N)C(=O)C1C2 (centres undefined) | -0.1 | -0.1 | 2.0 | i | -10.7
CCN(CC)Cc1c(O)c(Cl)cc2c(C)cc(=O)oc12 | -0.6 | 40.8* | 9.9 | i | ?
C[C@@H]1CN([C@@H](C)CO)C(=O)CCCn2nncc2CO[C@H]1CN(C)C(=O)c1ccccc1 | nt | 4.9 | nt | nt | nt
CSc1nc(NCCOCCO)c2sc3nc(-c4ccco4)c4c(c3c2n1)CCC4 | 0.6 | -5.5 | 27.8 | + | 93.7*
O=C(NCCCO)c1ccc2nc(-c3ccco3)c(-c3ccco3)nc2c1 | 0.3 | 21.2 | 5.6 | i | 95.6
O=C(COC(=O)c1cccnc1)NC1CCCc2ccccc21 (centres undefined) | -0.1 | 8.4 | -2.5 | i | 78.0*
O=C1ON(Cc2ccccc2)C(c2ccccc2)N1c1ccccc1 (centres undefined) | nt | -6.9 | nt | nt | nt
COc1ccc(C(=O)CCN2CCC(C)CC2)cc1 | nt | 43.6* | nt | i | -10.2
CC(C)CN(CCCNC(=O)CN1N=C(c2ccc(Cl)cc2)CCC1=O)CC(C)C | nt | 0.5 | nt | i | -4.6
Cc1ccnc(NC(=O)Cc2ccc(F)cc2)n1 | 1.1 | -14.2 | 85.0* | i | -6.9
CCc1nc2c(OCc3ccc(Cl)cc3Cl)cccn2c1N(C)C(=O)CC(C)C | nt | 5.2 | nt | nt | nt
NS(=O)(=O)c1ccc(NC(=S)NC(=O)c2ccc(-c3ccccc3)cc2)cc1 | 0.8 | 43.3* | -5.2 | i | 2.0
SMILES | PERK inhibitor | PABP1 MLLE inh | eIF4E 4G PPI | PABP FP inh | eIF4H inh
O=C1CC(c2ccccc2)Cc2nc3nc(C(F)(F)F)nn3cc21 (centres undefined) | -0.3 | 14.5 | -5.0 | + | 92.3*
COC(=O)c1ccc2c(c1)NC(=O)C(N1CCCC1)S2 (centres undefined) | -0.7 | -6.8 | -3.1 | i | 43.5
COc1ccc(N2C(=O)C(Cl)=C(N3CCN(Cc4ccccc4)CC3)C2=O)cc1 | 0.3 | 10.5 | 6.3 | i | 2.6
CCOC(=O)c1cnc(-n2nc(C)cc2C)[nH]c1=O | -0.8 | 3.8 | -6.0 | i | -6.6
Cc1cc(C=O)c(C)n1-c1ccc(N2CCOCC2)c([N+](=O)[O-])c1 | 1.7 | 20.9 | -3.0 | + | 82.1*
Cc1ccc(/C=N/NC(=O)Cn2cnc3ccccc32)cc1 | 1.5 | -4.2 | -3.1 | + | 89.1*
NC(=O)NCC(c1ccccc1)C1CCCCC1 (centres undefined) | nt | 11.8 | nt | i | 10.5
CCn1c(=N)c(S(=O)(=O)c2ccc(C)cc2)cc2c(=O)n3ccccc3nc21 | 0.2 | nt | 0.7 | i | 2.2
Cc1ccc(C(=O)NC(=S)Nc2ccc3[nH]c(=O)[nH]c3c2)c(C)c1 | 0.7 | 37.6* | 1.1 | i | -2.6
